# This is a sample that favours compounds with a hit; in the whole collection about 1.5% have one here.
# GLD-1 RNA inh – GLD-1/TGE RNA complex disruptors, primary screen, biochemical, fluorescence polarization; Female germline-specific tumor suppressor gld-1 (Caenorhabditis elegans), Q17339; inhibition, % at 5.96 µM; 0.44% of 320,000 active; purified GLD-1 + fluorescein TGE RNA; AID 2280, 2010;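 active = percent inhibition above a per-plate cutoff, the plate mean of test compounds plus 3 SD, cut at about 30% in these data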;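 note: 0% = DMSO wells with GLD-1 and probe and 100% = wells lacking GLD-1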
# Target sequence (Q17339 whole entry, looked up): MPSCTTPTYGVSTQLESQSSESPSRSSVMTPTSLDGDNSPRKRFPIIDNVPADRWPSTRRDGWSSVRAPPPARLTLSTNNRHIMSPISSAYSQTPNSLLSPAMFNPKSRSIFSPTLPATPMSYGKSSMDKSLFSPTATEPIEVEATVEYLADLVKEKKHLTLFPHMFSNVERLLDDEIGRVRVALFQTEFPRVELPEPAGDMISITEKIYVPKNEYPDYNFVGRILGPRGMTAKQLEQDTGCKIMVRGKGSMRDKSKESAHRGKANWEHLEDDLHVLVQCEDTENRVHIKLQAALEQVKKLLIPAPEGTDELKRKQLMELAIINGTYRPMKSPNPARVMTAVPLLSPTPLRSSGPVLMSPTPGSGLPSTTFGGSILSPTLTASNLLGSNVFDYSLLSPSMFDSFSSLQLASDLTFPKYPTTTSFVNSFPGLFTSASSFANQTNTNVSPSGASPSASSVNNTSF
# Bcl-xL primary – inhibitors of human Bcl-xL, primary screen, biochemical, fluorescence polarization, HTS; GST-Bcl-xL / FITC-Bim BH3 peptide fluorescence polarization; inhibition, % at 10.9 µM; 0.7% of 320,000 active;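 active = inhibition above the mean of all tested compounds plus 3 SD, cutoff set per campaign, cut at about 30% in these data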;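 note: 0% = DMSO wells and 100% = unlabeled Bim-BH3 peptide competitor; inhibitors lower millipolarization by displacing the labeled peptide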
# MCL1 BIM primary – inhibitors of MCL1 binding to BIM-BH3, primary screen, biochemical, fluorescence polarization; GST-MCL1 / FITC-Bim-BH3 fluorescence polarization; inhibition, % at 10.9 µM; 0.68% of 320,000 active;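 active = inhibition above the mean inhibition of all tested compounds plus 3 SD, set per campaign, cut at about 40% in these data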;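 note: 0% = DMSO wells and 100% = unlabeled Bim-BH3 peptide control; higher means more loss of mP so more displacement of Bim peptide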
# EBV gp42 block – Epstein-Barr virus gp42 inhibitors, primary screen, biochemical, uHTS, fluorescence polarization | 0.42% of 220,000 active | inhibition, % (tested at 21.74 µM) | Fluorescence polarization binding assay, mP read-out; in the data active = inhibition above about 50%
# eLon inh – inhibitors of E. coli Lon protease, primary screen, biochemical, fluorescence polarization; P0A9M0; purified E. coli Lon protease; inhibition, % at 7.94 µM; 0.42% of 360,000 active; AID 602123, 2011; in the data active = inhibition above about 13%, passing the limit was not always enough;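 note: 0% = enzyme with probe and DMSO and 100% = no enzyme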
# MEX-5 binding – MEX-5 zinc finger RNA-binding disruptors – biochemical, C. elegans, fluorescence polarization, MLPCN library, primary screen | Zinc finger protein mex-5 (Caenorhabditis elegans), Q9XUB2 | MEX-5/FITC-TCR2 RNA binding; active compounds read low | activity score (negative = inhibition of binding), % at 10 µM | 0.38% of 300,000 active;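 active = inhibition past about -25% in most replicates, and total fluorescence under double the plate's negative control median, limit read from the data; inconclusive = replicates evenly split on the limit, or fluorescence at least double controls; inactive = too little inhibition in most replicates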;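 note: 0% = DMSO and -100% = 5 µM competing unlabeled TCR2 RNA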
# BCLXL inh confirm – Bcl-xL inhibitors blocking Bim BH3 binding, confirmation, counter-screen for MCL1 inhibitor project, biochemical, fluorescence polarization | 54% of 1,700 active | AID 2166, 2009 | GST-Bcl-xL / FITC-Bim BH3 peptide FP binding | inhibition, % at 10.9 µM | shares compounds with MCL1 BIM primary;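 active = inhibition above a cutoff equal to the mean inhibition of all tested compounds plus 3 SD, cut at about 30% in these data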;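 note: 0% = DMSO wells and 100% = unlabeled Bim BH3 control peptide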
# MCL1 BIM confirm – inhibitors of MCL1 binding to BIM-BH3, confirmation, biochemical, fluorescence polarization, triplicate | shares compounds with MCL1 BIM primary | GST-MCL1 / FITC-Bim-BH3 fluorescence polarization | inhibition, % at 10.9 µM | 61% of 1,700 active;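 active = inhibition above the average of all tested compounds plus 3 SD, cut at about 40% in these data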;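 note: 0% = DMSO wells and 100% = unlabeled Bim-BH3 control peptide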
# GLD1 RNA confirm – GLD-1/TGE RNA binding inhibitors, retest, confirmation, biochemical, fluorescence polarization, triplicate. GLD-1/FL-TGE RNA fluorescence polarization. shares compounds with GLD-1 RNA inh. 10% of 550 active. inhibition, % at 5.96 µM;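 active = average inhibition across triplicates above the hit cutoff set in the primary screen, cut at about 32% in these data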;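 note: 0% = GLD-1 with RNA probe and DMSO and 100% = wells lacking GLD-1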
# E coli Lon conf – E. coli Lon protease inhibitor retest, confirmation, biochemical, fluorescence polarization | 31% of 1,400 active | purified E. coli Lon | inhibition, % at 7.94 µM | shares compounds with eLon inh; in the data active = inhibition above about 16%;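 note: 0% = enzyme with probe and DMSO and 100% = no enzyme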
# * = called active by the depositor; u = inconclusive; x = not tested or not shown; + = active, no number.
SMILES,GLD-1 RNA inh,Bcl-xL primary,MCL1 BIM primary,EBV gp42 block,eLon inh,MEX-5 binding,BCLXL inh confirm,MCL1 BIM confirm,E coli Lon conf,others
Cc1onc(-c2ccccc2Cl)c1C(=O)NCc1ccc2c(c1)cc(C)n2C,68*,66*,77*,-1,36*,0,34*,47*,15,GLD1 RNA confirm=16
O=C(Cc1ccccc1)c1ccccc1C(=O)N1CCCCC1,2,-1,-5,x,7,1,x,x,x,
COc1ccc(N2CCN(c3nc4cc(C)ccc4cc3C=O)CC2)cc1,3,5,3,x,-5,1,x,x,x,
CCNc1cccc2c1C(=O)N(C)C2=O,180*,177*,+,160*,151*,0,167*,+,165*,
CN1C(=O)N(C)c2ccc(C=O)c3cccc1c23,40*,72*,73*,49,16*,-18,65*,94*,15,GLD1 RNA confirm=23
N#Cc1ccccc1OCC(=O)OCC(=O)c1c[nH]c2ccccc12,-3,0,-5,x,-13,x,x,x,x,
CCC1OC23CCCCC2C(C#N)(C(=N)O3)C1(C#N)C#N (stereo not drawn),57*,77*,78*,-12,28*,0,4,7,10,
Cc1ccc2c3c(cccc13)-c1ccccc1C2=O,43*,37*,42*,62*,40*,-10,27,31,20*,GLD1 RNA confirm=39*
Cc1nnsc1C(=O)N1CCN(c2cc(C(F)(F)F)ccn2)CC1,-3,-1,-4,-5,-5,-1,x,x,x,
Cn1c(=O)c(N)c2c3c(c(Br)ccc31)C(=O)c1ccccc1-2,+,+,+,171*,+,-39*,+,+,+,
C[C@@H](NC(=O)c1ncn(Cc2ccccc2)c1C(=O)N[C@H](C)c1ccccc1)c1ccccc1,3,2,9,x,-6,x,x,x,x,
O=c1c2ccccc2nc2n1CC/C2=C/N1CCN(c2cccc(C(F)(F)F)c2)CC1,42*,50*,56*,5,7,-3,20,16,x,GLD1 RNA confirm=2
Cc1cc(C(=O)NCc2ccco2)c2ccccc2n1,1,-4,-3,2,-6,1,x,x,x,
CC1CCc2c(sc3ncnc(SC(C)C(=O)NCC4CCCO4)c23)C1 (stereo not drawn),7,2,2,x,11,5,x,x,x,
CN1C(=O)/C(=C/c2cc(C(C)(C)C)c(O)c(C(C)(C)C)c2)NC1=S,-21,-4,2,-12,-5,1,x,x,x,
COc1ccc2nc(/C=N/NC(=O)CCCCCNC(=O)OC(C)(C)C)ccc2c1,9,-2,-8,-5,0,-2,x,x,x,
COC(OC)c1ccnc(-c2ccc(OC(=O)c3ccccc3)cc2)n1,7,1,-2,0,-2,0,x,x,x,
Cc1cc(C)cc(OCCN2CCOCC2)c1,6,2,11,x,2,1,x,x,x,
COc1ccc(C2CC(=O)C(C=NCCCO)=C(O)C2)cc1 (stereo not drawn),22,64*,80*,x,44*,-27*,61*,85*,42*,
CC(C)C1CC(C(F)(F)F)n2nc(C(=O)O)cc2N1 (stereo not drawn),-4,10,14,8,-2,0,x,x,x,
Cc1c(N)cc(N)cc1C(=O)O,128*,145*,166*,-5,61*,-49*,67*,44*,14,
O=C(c1ccccc1)[C@@H]1[C@@H]2C(=O)N(c3ccc(F)cc3)C(=O)[C@@H]2C2CCCN21 (stereo partly drawn),37*,64*,62*,4,23*,u,58*,62*,29*,GLD1 RNA confirm=0
CCOc1ccccc1C(=O)NCC(=O)OCC(=O)N1CCCC1,1,x,x,x,0,x,x,x,x,
O=C(Oc1ccc2c(c1)O/C(=C\c1ccncc1)C2=O)c1cccs1,84*,78*,82*,12,54*,-5,34*,46*,24*,
Cc1ccc([C@H]2C[C@H](n3cc(COC(=O)c4ccccc4)nn3)[C@@H](O)CN2C(=O)C2CCCCC2)cc1,x,x,x,x,0,x,x,x,x,
SMILES,GLD-1 RNA inh,Bcl-xL primary,MCL1 BIM primary,EBV gp42 block,eLon inh,MEX-5 binding,BCLXL inh confirm,MCL1 BIM confirm,E coli Lon conf,others
CC1OC2(C)OC(=N)C1(C#N)C(C#N)(C#N)C2c1ccccc1 (stereo not drawn),66*,55*,87*,-4,15*,-18,11,7,4,
CCNc1ccc2noc3c2c1C(=O)c1ccccc1-3,192*,175*,+,56*,+,u,184*,+,183*,
Cc1ccc(C(=O)NCC(=O)OCC(=O)c2ccc(Br)s2)cc1,9,-4,1,x,0,3,x,x,x,
CCOC(=O)C(Sc1cc(-c2ccccc2)nc2ncnn12)C(C)=O (stereo not drawn),-12,0,-11,-4,-33,2,x,x,x,
CC[C@@]1(O)C(=O)OCc2c1cc1n(c2=O)Cc2cc3c(CN(C)C)c(O)ccc3nc2-1,+,+,+,x,+,u,+,+,+,
Cc1cc(C)n2nc3nc4c(cc3c2n1)CCCC4,38*,111*,106*,2,56*,-6,22,18,13,
CC[C@@H](C)[C@H](NC(=O)C1CCN(C(=O)[C@@H](NS(=O)(=O)c2ccc(C)cc2)C(C)C)CC1)C(=O)O,1,0,-8,-18,5,4,x,x,x,
CCn1c(=O)c2sccc2n2c(CCCC(=O)N3CCN(c4ccccn4)CC3)nnc12,-3,3,0,x,1,-1,x,x,x,

# High-throughput results as filed in PubChem.
